Assay results published in PubChem BioAssay.
A number with no mark means an inactive call. Calls of active or inactive are those of the source. Rule as the data show it, unless noted: active = inhibition above about 36%; inactive = the rest.

Experiments:
[1] = tested on: transactivating tegument protein VP16 (Human herpesvirus 1); experiment: VP16 transactivation reporter inhibitors, counter-screen for SRC2 inhibitor project, cell-based, luminescence, single concentration (AID 652007); details: cell-based VP16 transactivation luciferase reporter, at 8.9 µM, hits give high values
[2] = target: Nuclear receptor coactivator 2 (Homo sapiens) (UniProt Q15596); experiment: SRC2 coactivator transcriptional activity inhibitors, confirmation, cell-based, luminescence, HEK293, triplicate (AID 652008;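 active = mean inhibition above 46.5%, the solvent-only control mean plus 3 SD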;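 also: 0% = DMSO-treated cells and 100% = Gossypol at 36 µM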); details: HEK293 GAL4-SRC2 luciferase reporter, at 8.9 µM, hits give high values
Nuclear receptor coactivator 2 (Homo sapiens), sequence (Q15596 whole entry, looked up, the tested form may be a part): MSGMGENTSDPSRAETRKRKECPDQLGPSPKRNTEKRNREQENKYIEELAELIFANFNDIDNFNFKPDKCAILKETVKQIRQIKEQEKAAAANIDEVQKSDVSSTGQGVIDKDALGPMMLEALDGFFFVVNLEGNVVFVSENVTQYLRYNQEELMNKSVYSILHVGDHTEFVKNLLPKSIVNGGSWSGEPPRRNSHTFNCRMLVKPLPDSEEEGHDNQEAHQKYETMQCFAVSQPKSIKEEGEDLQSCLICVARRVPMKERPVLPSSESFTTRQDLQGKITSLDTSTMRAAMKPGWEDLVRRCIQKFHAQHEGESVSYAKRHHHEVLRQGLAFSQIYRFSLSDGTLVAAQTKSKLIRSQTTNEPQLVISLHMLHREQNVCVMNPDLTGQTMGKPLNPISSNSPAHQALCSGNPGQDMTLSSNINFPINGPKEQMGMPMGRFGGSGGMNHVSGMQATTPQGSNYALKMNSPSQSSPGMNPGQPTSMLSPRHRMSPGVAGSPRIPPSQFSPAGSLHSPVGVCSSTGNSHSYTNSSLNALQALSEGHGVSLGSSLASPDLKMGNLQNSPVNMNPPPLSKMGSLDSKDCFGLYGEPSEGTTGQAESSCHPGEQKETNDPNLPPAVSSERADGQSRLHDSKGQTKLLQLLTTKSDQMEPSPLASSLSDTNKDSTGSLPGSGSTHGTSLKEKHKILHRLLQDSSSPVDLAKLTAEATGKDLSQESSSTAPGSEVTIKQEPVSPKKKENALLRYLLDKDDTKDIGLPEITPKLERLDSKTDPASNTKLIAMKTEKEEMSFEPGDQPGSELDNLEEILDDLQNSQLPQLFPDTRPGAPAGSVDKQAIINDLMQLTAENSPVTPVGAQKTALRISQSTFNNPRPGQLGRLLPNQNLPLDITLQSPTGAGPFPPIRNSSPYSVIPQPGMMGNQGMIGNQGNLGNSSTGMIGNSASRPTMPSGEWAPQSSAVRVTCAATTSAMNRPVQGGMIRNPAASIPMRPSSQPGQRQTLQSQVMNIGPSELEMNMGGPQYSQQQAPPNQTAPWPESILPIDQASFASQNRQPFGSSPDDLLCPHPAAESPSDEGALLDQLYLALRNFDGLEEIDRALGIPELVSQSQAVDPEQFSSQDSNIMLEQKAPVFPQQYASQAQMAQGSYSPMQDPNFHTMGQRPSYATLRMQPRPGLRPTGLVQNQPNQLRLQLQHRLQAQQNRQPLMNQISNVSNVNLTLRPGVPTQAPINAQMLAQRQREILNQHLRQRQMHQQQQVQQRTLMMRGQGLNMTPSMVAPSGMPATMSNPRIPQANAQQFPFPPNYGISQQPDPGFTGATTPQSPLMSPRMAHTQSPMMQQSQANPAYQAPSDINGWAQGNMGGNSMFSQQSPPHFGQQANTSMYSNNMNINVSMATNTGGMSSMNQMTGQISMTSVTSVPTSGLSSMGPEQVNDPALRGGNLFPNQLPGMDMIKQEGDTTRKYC

SMILES | inhibition [1] | inhibition [2]
CCCC(=O)Nc1cccc(NC(=O)c2ccccc2Br)c1 | -0.46% | -17.8%
O=C(CSc1nc(N2CCOCC2)nc(N2CCOCC2)n1)Nc1ccccc1F | 1.31% | 14.8%
CCc1ccc(/C=C2\SC(=S)N(CCC(=O)Nc3cc(C)on3)C2=O)cc1 | -41% | 16.6%
O=C1NC(Cc2ccc(O)cc2)c2nc3cc(Cl)ccc3c(=O)n2-c2ncccc21 (centres undefined) | -1.01% | -15.2%
CCCC(O)(CCC)C(=O)NN(C(=O)CCl)c1ccccc1 | 8.55% | 30.1%
O=C(CCl)N1c2ccccc2CCc2ccccc21 | 29.1% | 31.7%
COc1ccccc1CNS(=O)(=O)c1ccc(-c2cc(C)no2)cc1 | -13% | -7.27%
NC(=O)c1ccsc1NC(=O)COC(=O)c1ccc([N+](=O)[O-])o1 | -4.1% | -22.5%
O=C(Nc1ccc2c(c1)OCCO2)c1ccc(Br)c(S(=O)(=O)N2CCOCC2)c1 | -39.8% | 45.5%
C=C1CC2(OC1=O)c1ccccc1CCc1ccccc12 | 49.2% (active) | 29.7%
CCc1ccc(C(=O)N2CCN(c3ccc(NC(=O)c4cccnc4)cc3)CC2)cc1 | -14.2% | -9.49%
COc1ccc(CNC(=O)COC(=O)/C=C/c2cccc(Br)c2)cc1OC | -0.64% | -19.4%
C[C@@H]1C[C@H]2O[C@@H]2/C=C\C=C\C(=O)Cc2cc(O)cc(O)c2C(=O)O1 | 34.7% | 15.2%
Cc1cc(C(=O)CN2C(=O)c3ccccc3S2(=O)=O)c(C)n1-c1ccccc1 | -10.4% | 55.4% (active)
C=CCn1nc(C(=O)N2CCOCC2)cc1-c1sc(NC(=O)c2ccccc2)nc1C | -15.6% | 24.6%
O=[N+]([O-])c1ccc(S(=O)(=O)c2ccccc2)nc1 | 51.9% (active) | 36%
O=C(c1ccccc1)N1CCN(c2ncnc3sc4c(c23)CCC4)CC1 | 19.7% | 37.1%
Cc1cccnc1CN1CCN(C(=O)c2cc(COc3ccc4ncccc4c3)on2)CC1 | 8.23% | 15.3%
O=C(CCCN1C(=O)/C(=C/c2ccccc2Cl)SC1=S)Nc1ccccn1 | 25.5% | 43.8%
Cc1cccc(NC(=S)NNc2ncc(C(F)(F)F)cc2Cl)c1 | 24.3% | 11.6%
O=C(Nc1cccc(F)c1)c1cccnc1 | 1.51% | -2.72%
Cc1ccc(C)c(NS(=O)(=O)c2cc(C(=O)NCCSC3CCCCC3)ccc2C)c1 | -17.6% | 3.68%
O=C(O)CCCc1nc(-c2ccc(Cl)cc2)no1 | 20.7% | 30%
COC(=O)c1c(N)sc(C(=O)NCCc2ccccc2)c1C | -1.83% | 49.4% (active)

SMILES | inhibition [1] | inhibition [2]
O=C(CCl)N(Cc1cc(=O)[nH]c2ccccc12)c1ccccc1 | 38.6% (active) | 50.5% (active)
O=C(NC1CC1)c1ccc(-c2nc3ccccc3s2)s1 | -51.1% | 16.9%
COC(=O)[C@H]1C[C@@]2(c3ccccc3)c3ccccc3N(S(=O)(=O)c3ccccc3)[C@H]2N1 | 6.95% | 18.3%
CC(=O)N(Cc1ccc(F)cc1)C1=C(NCCc2ccccc2)C(=O)c2ccccc2C1=O | 14.1% | 20%
O=C(CCCSc1nc2ccccc2s1)NC1=NCCS1 | 27.1% | 20.4%
CC(=O)Nc1nc(-c2ccc3c(c2)CCN3C(=O)C2CC2)c(C)s1 | 13.2% | 49.3% (active)
COc1ccc(C2CC(c3cccs3)=NN2C(=O)CCl)cc1OC (centres undefined) | 42.5% (active) | 6.43%
CC(=O)CC[C@@H]1CC[C@]2(CCCN(S(C)(=O)=O)C2)O1 | -18.6% | -4.54%
CC(Sc1nnc(CN2CCCC2)n1Cc1ccccc1)C(=O)Nc1ccc(F)cc1 (centres undefined) | 1.17% | -5.19%
COc1ccc(OC)c(-n2nnnc2SCC(=O)Nc2cc(C)ccc2OC)c1 | -22.1% | 2.63%
Cc1cccc(N(Cc2cc(=O)[nH]c3ccccc23)C(=O)CCl)c1 | 42.4% (active) | 83% (active)
Cc1nc(-c2ccc(NC(=O)c3ccco3)cc2)cs1 | 18.9% | 60.4% (active)
CCCCOc1ccc(C2(C)NC(=O)NC2=O)cc1 (centres undefined) | -7.32% | -2.28%
Cc1ccc2nc(-c3cc(N)cc(N)c3)oc2c1 | -8.66% | 38.3%
O=C(O)/C=C/C(=O)N(CC1CCCO1)C1CC(=O)N(c2c(Cl)cccc2Cl)C1=O (centres undefined) | -22.7% | -29.3%
COc1ccc(-n2c(SCC(=O)NN=Cc3c(O)ccc4ccccc34)nnc2-c2ccc(C(C)(C)C)cc2)cc1 | -13% | 30.7%
COc1ccc(O)c(/C=N/NC(=O)c2ccc(CSc3nc(C)cc(C)n3)cc2)c1 | 0.19% | 26.4%
CC(C)(C)c1ccc(Oc2ccc(NC(=O)c3ccco3)cn2)cc1 | 30.6% | 42.2%
O=C1N(Cc2cccc(Cl)c2)C[C@@H]2C[C@@H](c3cccc4cccnc34)N3CCC[C@@]123 | -2.19% | -23.5%
Cc1ccc(C(C)C)c(OCc2ccc(C(=O)N/N=C/c3ccc(C(=O)O)cc3)cc2)c1 | -13.2% | 41.4%
COc1cccc(NC(=O)Nc2nnc(N3C(C)CCCC3C)s2)c1 (centres undefined) | -51.2% | -7.93%
Cc1cc(NC(=O)c2ccccc2)c(Cl)cc1N | 25.4% | 52.1% (active)
C=C1C(=O)O[C@@H]2C[C@@H](C)[C@@H]3C=CC(=O)[C@@]3(C)[C@@H](OC(C)=O)[C@H]12 | 96% (active) | 91% (active)
O=C(CCCN1C(=O)/C(=C/c2ccccc2Cl)SC1=S)NNC(=O)c1ccccc1 | 61.2% (active) | 73% (active)

SMILES | inhibition [1] | inhibition [2]
COc1cccc(C(=O)c2sc(NC(C)C)nc2N)c1 | 6.6% | 57.2% (active)
CN(/C(=N\S(=O)(=O)c1ccccc1)c1ccccc1)c1ccc(O)cc1 | -3.87% | -40.4%
Cc1cccc(C)c1NC(=O)CN1CCN(C/C=C/c2ccccc2)CC1 | -15.1% | -3.36%
CC(C)c1ccc(/C=C/C(=O)N2CCCCCC2)cc1 | -73.2% | -26%
COc1cccc(N2CCN(C(=O)c3ccc(CS(=O)c4ccc(Cl)cc4)o3)CC2)c1 (centres undefined) | 19.7% | 14.5%
CCOc1ccc(/C=C/c2c([N+](=O)[O-])c(=O)n(C)c(=O)n2C)cc1 | 7.01% | 2.26%
O=c1c(Br)ccc(Br)cc1Br | 97.7% (active) | 99.4% (active)
CN1/C(=C\C=C2/SC(=S)NC2=O)C(C)(C)c2ccccc21 | 8.01% | 15.6%
Clc1ccccc1/C=C/c1nc(-c2ccccn2)no1 | -11.4% | 18.9%
COc1cc(CNS(=O)(=O)c2ccc3c(c2)CC(C)N3C(=O)C2CCC2)cc(OC)c1OC (centres undefined) | 5.37% | 29.3%
Cc1ccc(C)c(NC(=O)COc2coc(CN3CCc4ccccc4C3)cc2=O)c1 | -2.11% | 22.7%
CC(C)(C)c1ccc(C(=O)CCC(=O)OCC(=O)NCCc2ccc(S(N)(=O)=O)cc2)cc1 | 26.1% | 37.1%
N#Cc1c(NC(=O)CCCC(=O)O)sc2c1CCCCC2 | -8.88% | 44%
Cc1ccc2c(c1)N(C(C)C(=O)NCc1ccc3c(c1)OCO3)C(=O)CO2 (centres undefined) | -10.5% | -19.4%
CCc1ccc(-c2nc(CS(=O)CC(=O)NCc3ccccc3)c(C)o2)cc1 (centres undefined) | -8.7% | 51.9% (active)
CCCCCc1c(C)nc(N2CCc3ccccc32)[nH]c1=O | -17.3% | 14.9%
O=C(Nc1ccc2oc(=O)c(C(=O)O)cc2c1)Oc1ccccc1 | -3.08% | 9.66%
COc1ccc(CNC(=O)C2CCCN(Cc3nc(-c4cccc(C)c4)oc3C)C2)cc1 (centres undefined) | -10.5% | 0.33%
Cc1cc(=O)oc2cc(OC(C)C(=O)NCCc3ccc(S(N)(=O)=O)cc3)ccc12 (centres undefined) | -19.6% | -12.7%
COC(=O)C1CN(Cc2ccccc2)CCS(=O)(=O)N1Cc1cn(Cc2ccc(Cl)cc2)nn1 (centres undefined) | -13.7% | -3.09%
CCc1cc2c(Sc3nc4ccccc4s3)ncnc2s1 | 36.6% (active) | 42.6%
CC(C)(C)NS(=O)(=O)c1ccc(Oc2ncc(C(F)(F)F)cc2Cl)cc1 | -20% | 14.2%
CCOC(=O)Cc1csc(N/N=C/c2ccc(C(F)(F)F)cc2)n1 | -7.46% | 44.6%
Cc1cccc(N(Cc2ccccc2)C(=O)CCl)c1 | 15% | 33.4%
